The values that follow come from PubChem BioAssay AID2147 (National Center for Advancing Translational Sciences (NCATS), 2009).

The whole screen tested about 230,000 compounds, of which about 3,600 (1.6%) were called active. Entries that show only a call come without a potency. About 15% were inconclusive and are not listed. Calls follow the shape of the dose curve; as a rule, active = well fitted inhibition curve with a large enough effect (not every such curve was filed as active); inconclusive = small, poorly fitted or top-dose-only effect, or another doubt; inactive = no such curve, though single readings can be large or run the other way. For the sample, actives were picked, then their nearest neighbours and some compounds at random.
Also: nearly all actives have a fitted effect of over 50% in size.
Potency is read from the fitted curve at half-maximal effect.

Sequence of Lysine-specific demethylase 4E (Homo sapiens) (B2RXH2 1-337 limits assumed): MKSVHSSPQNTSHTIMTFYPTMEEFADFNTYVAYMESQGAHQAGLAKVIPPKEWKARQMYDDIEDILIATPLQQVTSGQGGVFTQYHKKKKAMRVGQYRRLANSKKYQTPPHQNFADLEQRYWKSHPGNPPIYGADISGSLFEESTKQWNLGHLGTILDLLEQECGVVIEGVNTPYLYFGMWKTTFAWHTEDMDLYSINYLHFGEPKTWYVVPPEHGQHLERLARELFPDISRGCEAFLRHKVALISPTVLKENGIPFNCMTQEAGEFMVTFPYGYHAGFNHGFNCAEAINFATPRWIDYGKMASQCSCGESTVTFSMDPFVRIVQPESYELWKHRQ

This assay concerns the target Lysine-specific demethylase 4E (Homo sapiens) (UniProt B2RXH2). Kind of assay: qHTS Assay for Inhibitors of Human Jumonji Domain Containing 2E (JMJD2E). The conditions noted are these: JMJD2E catalytic domain, FDH-coupled NADH fluorescence (FDH is formaldehyde dehydrogenase); series mostly up to 57.1 µM. From the text:
Assay Provider: Structural Genomics Consortium [SGC] Screening Center PI: Austin, C.P. Screening Center: NIH Chemical Genomics Center [NCGC] The fine interplay among methylation states of several lysine residues on the tails of histone proteins is a major determinant of the transcriptional state of the associated DNA coding regions and is commonly referred to as the histone code. Histone lysine demethylases catalyze the removal of methyl groups from methylated lysine sidechains on histones H3 and H4, thus antagonizing the reactions catalyzed by histone lysine methyltransferases. […] In search for novel inhibitors of JMJD2E demethylase, a member of the largest set of histone demethylases belonging to the Fe(II) and 2-oxoglutarate oxygenase (2OG) superfamily, we performed a quantitative high-throughput screen (Inglese 2006) by using an assay which utilizes a trimethylated peptide substrate corresponding to a fragment of histone H3 (sequence ARKme3STGGK) with detection of the formaldehyde co-product in real time by a formaldehyde dehydrogenase (FDH) coupled reaction. FDH catalyzes oxidation of formaldehyde to formic acid with the concomitant reduction of the non-fluorescent beta-nicotinamide adenine dinucleotide hydrate (NAD+) cofactor to the fluorescent NADH co-product. References: Inglese, J., Auld, D., Jadhav, A., Johnson, R., Simeonov, A., Yasgar, A., Zheng, W. and Austin, C. Proc Natl Acad Sci USA 2006, 103, 11473-11478. N. R. Rose, S. S. Ng, J. Mecinovic, B. M. Lienard, S. H. Bello, Z. Sun, M. A. McDonough, U. Oppermann and C. J. Schofield, J Med Chem, 2008, 51, 7053-7056. Sakurai, M., Rose, N., Schultz, L., Quinn, A., Jadhav, A., Ng, S., Oppermann, U., Schofield, C.J. and Simeonov, A. Mol BioSystems 2009, in press. S. Michael, D. Auld, C. Klumpp, A. Jadhav, W. Zheng, N. Thorne, C. Austin, J. Inglese and A. Simeonov, Assay Drug Dev Technol, 2008, 6, 637-657.
Reagents and Controls: Ferrous ammonium sulfate, (+)-sodium L-ascorbate, beta-nicotinamide adenine dinucleotide hydrate (NAD+), Tween-20, formaldehyde dehydrogenase from P. putida (FDH), and disodium 2-oxoglutarate were from Sigma (St. Louis, MO). Black solid-bottom 384-well or 1,536-well assay plates were from Greiner Bio-One (Monroe, NC). Enzyme was supplied by Prof. Udo Oppermann, SGC-Oxford. The catalytic domain of human JMJD2E (residues 1-337) was produced as an N-terminally His6-tagged protein in E. coli, and purified by Ni-affinity chromatography and size-exclusion chromatography, and stored in HEPES 50 mM/ NaCl 500 mM pH 7.5, as reported in Rose 2008. The trimethylated histone peptide substrate ARK(me3)STGGK was synthesized and HPLC-purified by the Tufts University Core Facility (Boston, MA). Substrate solution (Sakurai 2009) contained 50 uM ARK(me3)STGGK, 0.00025 U/uL FDH, 50 uM 2-oxoglutarate, 250 uM NAD+, 1 mM ascorbate, and 10 uM ferrous ammonium sulfate. Controls and plate map: Buffer (150 mM HEPES pH 7.5 containing 0.01% Tween-20) in columns 3 and 4 as negative control (no enzyme) and 100 nM JMJD2E final concentration in columns 1,2, and 5-48. Assay Steps: Enzyme and buffer solutions (3 uL) were dispensed into a 1,536-well Greiner black solid-bottom assay plate. The library compounds (23 nL) were transferred using a Kalypsys pintool equipped with 1,536-pin array. The plate was incubated at room temperature (15 min), and then a 1 uL aliquot of substrate solution was added to initiate the reaction. The plate was transferred to ViewLux imager where an initial reading using standard UV optics (Ex 340 nm, Em 450 nm) was obtained. The plate was then removed from the reader, incubated for 30 minutes at room temperature, and returned to the reader for a second fluorescence reading. A fully automated robotic screening system (Kalypsys Inc, San diego, CA) was used to perform the above steps as described previously (Michael 2008). […]
On the technique in general: In qHTS, concentration-response curves come from the screen itself.
`COc1cccc([C@@H]2Oc3ccc(Br)cc3C(=O)[C@H]2OC(=O)NCCc2ccc(OC)c(OC)c2)c1`: the Potency was 14.1 µM (active).

On to `O=C(Nc1ccc(N2CCN(C(=O)c3ccccc3)CC2)c(Cl)c1)c1ncn[nH]1`, for which the Potency entry was “inactive”.

In the case of `COc1ccc(CCNS(=O)(=O)c2cccc3cccnc23)cc1OC`, the Potency entry is “inactive”.

On to `CC#CC[N+](C)(C)CCCCCC`, for which the Potency result was “inactive”.

In the case of `O=C(N/N=C/c1ccccc1O)/C(=C/c1ccccc1)CCO`, the Potency is 20 µM (active).

With `CN1CCN(C2=NCCO2)CC1`, the Potency result is “inactive”.

For the molecule `Cc1ccc(NC(=S)NCCN2CCOCC2)cc1`, the Potency result is “inactive”.

With `Cc1nnsc1C(=O)N/N=C/c1ccccc1Cl`, the Potency entry is “inactive”.

Regarding `S=c1nc2ccccc2c2nc(-c3cccnc3)[nH]n12`, the Potency result is “inactive”.

`COc1ccccc1P(=O)(c1ccccc1)c1ccccc1NC(C)=O` (stereo not drawn): the Potency result is “inactive”.

With `O=C(Cc1ccccc1)Nc1c(Cl)ccc2nsnc12`, the Potency result was “inactive”.

On to `CCCN1C(=O)C(Cc2nc3ccccc3c(=O)n2-c2ccccc2)c2cc(C)ccc21` (stereo not drawn), for which the Potency entry was “inactive”.

Consider `Cc1ccccc1OCC(O)CN1CCN(c2ccccn2)CC1` (stereo not drawn), for which the Potency entry was “inactive”.

For the molecule `COc1ccc(-c2csc(Nc3ccc(O)cc3)n2)cc1`, the Potency result is “inactive”.

As for `CCOC(=O)c1ccc(N2C(=O)CC(Sc3nc(O)c(CC)c(=O)[nH]3)C2=O)cc1` (stereo not drawn), the Potency entry is “inactive”.

As to `O=C(NC(=S)Nc1ccc(S(=O)(=O)N2CCOCC2)cc1)c1ccccc1[N+](=O)[O-]`, the Potency entry is “inactive”.

Take `CC1(OC(=O)C2CCCC2)C(=O)C=C2C=C(c3ccc(C#N)cc3)OC=C2C1=O` (stereo not drawn): the Potency entry is “inactive”.

Take `c1cnn(-c2cc(N3CCOCC3)ncn2)c1`: the Potency entry is “inactive”.

As to `Cc1csc(NC(=O)NC2(C(F)(F)F)Oc3ccccc3O2)n1`, the Potency entry is “inactive”.

Turning to `CCN(CC)CCN1C(=O)C(=O)/C(=C(/O)c2ccccc2)C1c1ccccc1F` (stereo not drawn), the Potency result was “inactive”.

Regarding `COc1ccc(N2C(=O)CC(Sc3n[nH]c(-c4ccc(C)cc4)n3)C2=O)cc1` (stereo not drawn), the Potency result is “inactive”.

Consider `O=C(Nc1ccccc1)N1CCN(C2c3ccccc3-c3ccccc32)CC1`, for which the Potency result is “inactive”.

For the molecule `Cc1ccc2cc(/C=N/NC(=O)[C@@H]3CCCN3)c(Cl)nc2c1`, the Potency result was “inactive”.

As for `Nc1nonc1-n1nnc(C(=O)N/N=C/c2cc(Br)ccc2O)c1CSC1=NCCS1`, the Potency is 20 µM (active).

On to `Cc1cc(C)c(C)c(S(=O)(=O)N[C@@H](C)C(=O)OC(C)C(=O)NC(N)=O)c1C` (stereo partly drawn), for which the Potency entry was “inactive”.

Regarding `CCN(CC)CCNC(=O)c1sc2ncn(CC(=O)Nc3ccc(C)c(Cl)c3)c(=O)c2c1C`, the Potency entry is “inactive”.

For `Cc1ccnc(NC(=O)CCC(=O)N(CC(=O)NCCc2ccccc2)Cc2cccs2)c1`, the Potency result is “inactive”.

For the molecule `NCCCCCC(=O)N/N=C/c1ccc2nccnc2c1`, the Potency result is “inactive”.

For `Cn1c(=O)c2c(-c3cccc(Br)c3)c(C#N)c(N)nc2n(C)c1=O`, the Potency entry is “inactive”.

Take `O=c1c2ccccc2c(-c2ccccc2)nn1Cc1ccccc1`: the Potency entry was “inactive”.

In the case of `O=C(NCc1ccccc1)c1ccc(S(=O)(=O)Nc2cccc(C(F)(F)F)c2)cc1`, the Potency entry was “inactive”.

Turning to `CCC/C(C)=N\Nc1nc2c(c(=O)n(C)c(=O)n2C)n1C`, the Potency entry was “inactive”.

Take `Cc1cc(N2CCN(c3ccc(F)cc3)CC2)n2ncnc2n1`: the Potency result was “inactive”.

With `Cc1cc(=O)[nH]c(=S)[nH]1`, the Potency entry was “inactive”.

For `Cc1ccc(C(=O)NCCNC(=O)c2ccccc2)cc1`, the Potency entry was “inactive”.

On to `COc1ccc(C(C[N+](=O)[O-])n2nc(C)cc2C)cc1` (stereo not drawn), for which the Potency entry is “inactive”.

`COc1ccc(OCc2n[nH]c(=S)n2N)cc1`: the Potency is 15.8 µM (active).

Consider `CCN(CC)CC1(O)CCN(C(=O)c2ccc(Cl)c(Cl)c2)CC1`, for which the Potency entry is “inactive”.

`CCC(C)NC(=O)C1c2ccccc2Oc2ccccc21` (stereo not drawn): the Potency result was “inactive”.

As to `CCCc1ccc(C(=O)[C@@H]2[C@@H](C(C)=O)N3c4ccc(F)cc4C=C[C@@H]3[C@@]23C(=O)Nc2ccccc23)cc1`, the Potency was 14.1 µM (active).

For the molecule `CN(C)C(=O)c1cccn(Cc2cccc(C(F)(F)F)c2)c1=O`, the Potency result is “inactive”.

As for `Brc1ccc(CSc2ccc(-c3ccco3)nn2)cc1`, the Potency entry is “inactive”.

In the case of `COCCn1c(SCC(=O)Nc2cc(OC)ccc2OC)nc2c(c1=O)SC(C)C2` (stereo not drawn), the Potency result is “inactive”.

For `C[C@@H]1O[C@@H](OC[C@H]2O[C@@H](Oc3c(-c4cccc(O)c4O)oc4cc(O)cc(O)c4c3=O)[C@H](O)[C@@H](O)[C@@H]2O)[C@H](O)[C@H](O)[C@H]1O`, the Potency was 7.08 µM (active).

Turning to `CCNC(=O)c1c(O)c2cccc3c2n(c1=O)CC3`, the Potency is 3.16 µM (active).

For `CN(C)c1cc(-c2ccc(F)cc2)oc(=O)c1Cl`, the Potency result is “inactive”.

On to `O=C(CCCCCNC(=O)c1ccccc1)N/N=C/c1ccccc1`, for which the Potency entry was “inactive”.

Regarding `COCc1c(C(=O)N/N=C/C2CC=CCC2)nnn1-c1nonc1N` (stereo not drawn), the Potency result was “inactive”.

On to `COc1cccc(/C=N\NC(=O)C2=NNC(=O)C2C)c1O` (stereo not drawn), for which the Potency is 7.08 µM (active).

Take `O=C(NC(=O)N1CCSCC1)c1c(Cl)cccc1Cl`: the Potency result is “inactive”.

On to `Oc1ccc(-c2nnc(Nc3ccccc3)c3ccccc23)cc1`, for which the Potency result was “inactive”.

On to `COc1ccc(-c2csc(Nc3ccccn3)n2)cc1`, for which the Potency result was “inactive”.

For the molecule `O=C(Nc1cc(N2CCOCC2)ncn1)NC1(C(F)(F)F)Oc2ccc(Cl)cc2O1` (stereo not drawn), the Potency was 14.1 µM (active).
